# Assay results: the supplement of paper PMC6555819
# How the values were obtained:
# Assay in all cases: PBM binding z-score (relative to random genomic background probes); higher = stronger binding; sequences stand for … in GC…GCGATTGACAGCGTAGAATGAAGG
# [1] = system: FXR:RXRa (NR concentration 270 nM, RXRa partner concentration 90 nM)
# Outline: (§1)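 On custom Agilent 4×180K arrays, double-stranded probes with 34-nt variable regions carried direct-repeat seeds, single-nucleotide variants, half-site ablations or random human genomic background. Ligand-free nuclear receptor dimers were applied for 1 h, and binding was read with antibodies against each partner (one per run). Binding z-scores come from regression-normalized fluorescence, with the random background probes as reference.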
# [2] = system: LXRa:RXRa (NR concentration 270 nM, RXRa partner concentration 90 nM)
# Outline: as §1
# [3] = system: LXRa homodimer (NR concentration 270 nM)
# Outline: as §1
# [4] = system: LXRb:RXRa (NR concentration 270 nM, RXRa partner concentration 90 nM)
# Outline: as §1
# [5] = system: LXRb homodimer (NR concentration 270 nM)
# Outline: as §1
# [6] = system: PPARa:RXRa (NR concentration 270 nM, RXRa partner concentration 90 nM)
# Outline: as §1
# [7] = system: PPARg:RXRa (NR concentration 180 nM, RXRa partner concentration 90 nM)
# Outline: as §1
# [8] = system: PPARg:RXRa 270nM:90nM, anti-RXR (NR concentration 270 nM, RXRa partner concentration 90 nM)
# Outline: as §1
# [9] = system: PPARg:RXRa 30nM:10nM, anti-RXR (NR concentration 30 nM, RXRa partner concentration 10 nM)
# Outline: as §1
# [10] = system: PPARg:RXRa 90nM:30nM, anti-RXR (NR concentration 90 nM, RXRa partner concentration 30 nM)
# Outline: as §1
Sequence,PBM binding z-score [1],PBM binding z-score [2],PBM binding z-score [3],PBM binding z-score [4],PBM binding z-score [5],PBM binding z-score [6],PBM binding z-score [7],PBM binding z-score [8],PBM binding z-score [9],PBM binding z-score [10]
CGTCCAAGATCAGCAGGTCAGTGAAAGCGACGTG,0.239,0.32,0.0834,0.195,-0.306,0.671,0.0765,0.227,-0.568,-0.405
CGAACTAGGTCAGTGACAGGACAGTGAATAGTAA,1.32,0.944,-0.268,0.82,-0.44,3.47,5.73,4.86,1.66,4.11
TCTAGAAGGCCAGAGGGTCACTCAAGAGGTACGG,1.32,1.11,-0.432,1.28,-0.671,2.5,1.33,2.98,3.24,3.02
CGACCAAGGTGAACAAGGTCGTTGATTACTATTC,1.09,1.16,-0.248,1.83,-0.531,2.54,1.27,1.29,-0.0265,0.643
CCAACTAGGTCACAGAGGTCAAAGTCCGTGCGTA,7.03,6.68,7.62,6.53,2.14,6.53,9.3,7.99,5.85,7.48
CGTCCAAGGCCAGAGAGGTCAGTGAATGCCGAGT,1.34,1.44,0.491,1.74,-0.859,2.28,0.0517,0.653,-0.871,-0.148
TCTATTAGTTCATTAGGGCAACCGAAACAGCGGA,1.12,1.73,1.56,1.29,1.34,2.47,1.21,2.92,3.81,3.34
CAAACTAGGTCACCGGAAGGTGAAAGTCCGCATG,4.95,3.97,0.466,3.14,0.0268,5.42,9.29,7.34,5.78,7.31
CCTTACGGGTCACAAGGTTATAGCACGACGAGCG,5.77,4.34,0.422,3.65,0.114,5.46,5.45,5.85,2.52,4.65
TAGCCTAGGTCTTTCAGGGGCCAGTATAGAAAGC,-0.49,-0.379,-0.527,-0.066,-0.296,-0.263,-0.284,-0.623,-0.57,-0.453
TGAATGAGGTTCTAAGATCAGGGAACGTTGCAAA,-0.725,-0.693,-0.989,-0.763,-0.398,-0.344,-0.0951,-0.03,-0.103,0.161
CCTACTAGGCCACGAAAGGTCATTGATTCAGTGA,4.02,5.66,5.5,4.32,0.558,4.84,5.77,5.3,2.35,4.43
TCGAGCAGGTTACCAATGGGGCATTCAGCTTTCT,0.00101,1.37,-0.694,0.999,-1,0.887,-0.242,0.245,0.211,0.322
GATACAGGGTCAGCTAGAGGCCAGAGTTTGGAAA,4.24,2.73,-0.116,2.49,-0.678,4.08,3.23,3.01,0.716,2.22
TCTCGGAGGACACGAAGGTAAGAGCTTTCCAGAG,0.0947,-0.361,-0.534,-0.695,-1.37,-0.0207,-0.0725,0.91,2.21,1.39
ATATGTAGGTTATCGGGACATTCAGTTTGCGCAT,0.568,0.813,0.715,0.858,0.692,3.3,5.05,4.45,2.25,3.45
TAGCCTAGGTCATGGGCGAGTATACCACGCGAAC,4.42,3.43,0.0703,2.28,-0.329,4.15,3.46,3.42,0.67,2.09
ATACCAAGGTGATCGTGAGGTCGTTCATACTAAC,2.05,1.58,1.23,1.4,0.148,1.53,0.472,0.354,-0.0192,-0.0407
TCTAGTTCGTCAAAGGTCACACACTCGAAATGCG,6.15,6.02,4.48,5.55,1.9,5.99,5.62,6.47,5.73,6.28

Sequence,PBM binding z-score [1],PBM binding z-score [2],PBM binding z-score [3],PBM binding z-score [4],PBM binding z-score [5],PBM binding z-score [6],PBM binding z-score [7],PBM binding z-score [8],PBM binding z-score [9],PBM binding z-score [10]
TCATATAGGTAAAAGGTGAAAATCGGTGTGGTAA,2.32,2.08,0.347,2.14,0.2,5.34,9.36,8.69,8.68,9.26
ACAGACAGATGATGAAGGTAACTCAGGCTATCAT,0.128,-0.0336,0.0406,0.0281,0.222,-0.128,0.719,-0.0905,0.15,-0.00308
AGAATGAGGTTACCAAAGATCACGGAAACGCTTG,2.28,6.94,0.129,3.82,-0.202,3.5,2.79,2.7,0.915,2.03
GCTGCTAGGTCAACTGATGGTCAGTTAAAGCTCG,3.99,3.11,0.245,2.35,0.46,3.74,2.8,3.25,0.658,2.06
ACAGACAGGTGATGAAAGTAACTCAGGCTATCAT,-0.313,-0.244,-0.212,-0.34,-0.446,-0.12,0.596,-0.0784,-0.0592,-0.305
AGAACGAGGGCAATGAGTTGACAGCACGGGTGGC,0.329,0.24,-0.349,-0.388,-0.581,1.24,1.38,0.8,0.0302,0.423
TAGCCTAGGTCAGATCGGGCCCGTATACGCTATA,1.58,1.2,-0.271,0.916,-0.19,1.67,0.67,0.657,-0.472,0.0407
CATACAGGGTCAGCTAGGCCAGTGTAGGGACGGC,4.16,2.82,-0.158,1.81,0.182,4.09,2.96,2.97,0.501,2.32
AGAACGAGGGCACGCTGAGTTTATAGCAGAGTAG,0.87,1.08,-0.437,0.283,-1.07,2.21,2.19,1.98,0.505,1.43
CCTTACGGGTCGAGGTTATAGCACGGGTGGTACG,1.26,1.27,-0.211,0.916,-0.417,2.42,0.822,1.01,-0.146,0.242
GCTGCTAGGTCAGGTTGGTCAGATAACGGGTACG,1.44,0.895,-0.305,0.708,0.0296,1.5,1.03,1.12,-0.213,0.38
AGAACGAGCGCAATGAGTTGATAGCACGGGTGGC,-0.384,-0.917,-0.672,-1.03,-0.728,-0.619,0.568,-0.754,-0.641,-0.779
GCGACTGGGGCATCAGCAGGTTCCCATAACTTAA,-0.761,-0.491,-0.648,0.0504,-1.52,0.27,0.29,0.35,-0.948,-0.176
CGAACTAGGTCAGAACAGGACAATGAAGGATGAT,1.42,1.2,0.0697,0.618,-0.134,3.06,5.27,4.32,1.93,3.26
ATATGTAGGTTGGCTGGGGTCATTCAGACTAGGC,4.06,3.56,2.01,4.28,2.04,4.46,2.66,3.18,0.972,1.89
GATCCAGGGTCAAGGCCAGAGTACGCGTATTGAT,6.77,4.23,-0.34,3.91,-0.536,5.78,5.86,5.78,2.2,4.41
ATCTCTATGTAACCAAGTTCAGTGAATGCCGAAC,0.239,0.344,0.727,0.489,0.572,0.351,0.288,0.822,0.337,0.387
CCTAGCAGGCCAGTGTCACTCAAGCATTTCGCTT,-0.361,-0.253,-0.614,-0.187,-0.597,-0.0659,-0.338,-0.0615,-0.773,-0.752
CCGAGTAGGTTATGGGGCGTTCAGGCAACGGTGA,0.244,0.548,-0.0765,0.47,-0.285,1.67,2.44,3.87,1.97,3.39
